Source: PubChem (National Center for Advancing Translational Sciences (NCATS))
Sm TGR inh – inhibitors of Schistosoma mansoni thioredoxin glutathione reductase; 360,000 tested, 3% active; Potency, µM (series often up to 114 µM), without a hit: at the top dose activity change, negative = inhibition, hits mostly inhibitors; purified TGR, DTNB reduction, TNB absorbance 405 nm; further: potency means the concentration at half of the fitted maximal effect; on the % scale 0 is the no-effect control and ±100 the full control effect; nearly all actives have a fitted effect of over 60% in size
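TGR 20 nM + NADPH 100 uM (dispensed conc.), cpd preinc 15 min RT; start with NADPH (500 uM addition) then DTNB (15 mM addition). Kinetic TNB absorbance, 405 nm filter. Four-parameter Hill fit across titration.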
Pf growth 96h – P. falciparum growth inhibition at 96 hour, primary screen for plastid delayed-death inhibitors. P. falciparum luciferase reporter growth, 96 h. Potency, µM (highest dose often 28.7 µM), without a hit: at the highest dose activity change, negative = inhibition, hits mostly inhibitors. 320,000 tested, 6.9% active. AID 504834; further: potency means the concentration at half of the fitted maximal effect; on the % scale 0 is the no-effect control and ±100 the full control effect
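Parasite growth measured via integrated firefly luciferase reporter in P. falciparum. Infected erythrocytes at 2% hematocrit, 0.05% parasitemia final were treated 96 hours at 37 C under 5% CO2, and luminescence was read.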
Pf growth 48h – inhibits P. falciparum growth in the first generation, 48 h; P. falciparum luciferase growth in erythrocytes, 48 h; Potency, µM (doses to about 28.7 µM), without a hit: at the highest dose activity change, negative = inhibition, most hits filed as inhibitors; 310,000 tested, 5.9% active; AID 504832; further: potency means the concentration at half of the fitted maximal effect; on the % scale 0 is the no-effect control and ±100 the full control effect
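Erythrocytes infected with P. falciparum carrying an integrated firefly luciferase reporter (2% hematocrit, 0.1% parasitemia final) were exposed to compounds in RPMI 1640 with 0.5% Albumax at 37 C, 5% CO2. Growth inhibition was scored as reduced luminescence.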
Cycloheximide cs – counter-screen for Shiga toxin inhibitors: cycloheximide protein synthesis inhibition | cell reporter, cycloheximide protein synthesis inhibition counterscreen | max response, % | 300,000 tested, 12% active; in the data active means max response mostly above about 13%, no sharp cut-off; inactive means mostly below about 14%; further: read at 38.3 µM for the half of the compounds with a filed dose; 0% is about no effect
Shiga toxin inh – Shiga toxin inhibition; Vero cells, Shiga toxin protein synthesis inhibition reporter; inhibition, % at 38.7 µM; 290,000 tested, 9.2% active; in the data active means inhibition mostly above about 28%, no sharp cut-off; inactive means mostly below about 43%; further: 0% is about no effect
NS1 function inh – inhibitors of influenza NS1 protein function; Potency, µM (titrated, usually from 46.1 µM), for inactives: at the top dose activity, positive = more growth; 270,000 tested, 0.4% active; calls by dose curve; further: potency means the concentration at half of the fitted maximal effect; actives are rising curves; nearly all actives have a fitted effect of over 50% in size
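Recovery from NS1-induced slow growth read by OD600 in budding yeast switched to galactose assay medium (pH 6.0, -URA) at 1:100 dilution. Compound 23 nl per well; the matching strain lacking NS1 serves as control.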
Active calls of the source: *; i = inactive; ? = inconclusive; . = not tested or not shown; [ ] = dose if it differs, or a comment. A selection: hits, their analogues and other compounds. The true share with any hit is near 21%. Unless noted, the call rests on the fitted dose curve; in most records, active means well fitted curve in the direction sought with a large enough effect; inconclusive means small, poorly fitted or top-dose-only effect, or another doubt; inactive means no such curve, though single readings can be large; an effect the other way counts as inactive or inconclusive.

SMILES | Sm TGR inh | Pf growth 96h | Pf growth 48h | Cycloheximide cs | Shiga toxin inh | NS1 function inh
CN(c1cccc(NC(=O)CN(c2cccc(F)c2)S(C)(=O)=O)c1)S(C)(=O)=O | 0% | -1%[5.75 µM] | 6% | -1 | -3 | .
Cc1ccc2c(c1)N/C(=C(\C=C(/Cl)[N+](=O)[O-])[N+](=O)[O-])N2 | 8.9µM* | 34% | ? | 16 | 22 | .
COc1ccc(NC(=O)Nc2c[nH]c(=O)[nH]c2=O)c(OC)c1 | 6% | . | . | . | . | .
COc1ccc(CNC(=O)Cn2c(=O)nc(-c3ccccc3F)c3cc(Cl)ccc32)cc1OC | -7% | . | . | . | . | .
CCCOc1ccc(C(=O)Nc2ccc(NC(=O)c3ccccc3)c(C)c2)cc1 | -11% | . | . | . | . | .
CC(C)Oc1cccc(OCCN2C(=O)c3ccccc3C2=O)c1 | 18% | 244%[5.75 µM] | 9% | 27* | 36* | -4%
Cc1ccc2cc(/C=N/Nc3nc4ccccc4[nH]3)c(Cl)nc2c1 | -8% | ? | 0.74µM* | 55* | 93* | 14%
Cc1ccc(NC(=O)C2CC(=O)N(Cc3ccccc3)C2)nc1 (stereo not drawn) | 0% | ? | ? | . | . | .
COc1ccccc1NC(=O)C1CCN(c2ncnc3c2nc2n3CCCCC2)CC1 | -1% | 10µM* | ? | 15 | 22 | 1%
COc1ccc(Br)cc1/C=N/NC(=O)c1cc(OC)c(OC)c(OC)c1 | -1% | 18% | 1% | 0 | 7 | 4%
CC1CC(C)CN(S(=O)(=O)c2ccc(NC(=O)CN3CCCCCC3)cc2)C1 (stereo not drawn) | -5% | ? | 7.4µM* | . | . | .
COc1ccc(CCNC(=O)c2nnn(-c3cc(C)cc(C)c3)c2N)cc1OC | ? | 3.7µM* | ? | -3 | -4 | 16%
O=C(NCc1ccccc1)N1CCNCC1 | -17% | ? | -12% | -1 | . | -3%
CC(=O)CCc1oc2ccc([N+](=O)[O-])cc2c1-c1ccc(C)o1 | 20µM* | -25% | 23% | 1 | -15 | -3%
CCN(CC)S(=O)(=O)c1ccc(NC(=O)c2cnccn2)cc1 | -2% | -8% | 6% | -1 | -4 | 9%
O=[N+]([O-])c1ccc(N/N=C/c2c[nH]c3ccccc23)c(S(=O)(=O)Nc2ccc(Cl)cc2)c1 | 7% | . | -16% | -4 | -23 | 7%
Cc1ccc(N(CC(=O)N=Nc2c(O)[nH]c3ccccc23)S(C)(=O)=O)c(C)c1 | 7% | -59% | 2% | 4 | 5 | .
CCN1CCN(c2nc(-c3cccnc3)nc3ccccc23)CC1 | -13% | . | ? | -3 | 4 | -20%
Cc1cccc(N(CC(O)CON=C2c3ccccc3-c3ccccc32)S(C)(=O)=O)c1 (stereo not drawn) | 0% | 13µM* | . | 1 | -16 | 12%
CCCNCC1C(Oc2ccc(Cl)cc2Cl)C(=O)N1c1cccc(C)c1C (stereo not drawn) | 11% | -7% | ? | -12 | -5 | .
COCCNc1oc(/C=C/c2ccccc2OC)nc1S(=O)(=O)c1ccccc1 | 13µM* | 7.4µM* | 9.3µM* | 26 | 17 | 29%
CCC(C(=O)Nc1cc(F)ccc1F)n1nc(-c2cc(C)ccc2C)ccc1=O (stereo not drawn) | -6% | . | . | . | . | .
COc1ccc(-c2c(C)nn3c(C(F)(F)F)cc(C)nc23)cc1OC | 16% | . | . | . | . | .
c1ccc(-c2noc(CN3CCN(C(c4ccccc4)c4ccccc4)CC3)n2)cc1 | 7% | -11% | ? | -4 | -4 | -60%
COc1cc(/C=N/N(C)C)ccc1OC(=O)c1cccs1 | -4% | 41% | 456% | 29* | 71* | -28%
SMILES | Sm TGR inh | Pf growth 96h | Pf growth 48h | Cycloheximide cs | Shiga toxin inh | NS1 function inh
Cc1cc(OCC(=O)NC(C)(C)C)ccc1Cl | -8% | -7% | 45% | 51* | 22* | 4%
CN(C)C(=O)c1ccc(-n2cccn2)nc1 | -1% | 2% | 10µM* | 9 | 30 | .
CCOc1ccc(NC(=O)Cc2c(O)c3ccccc3[nH]c2=O)cc1 | ? | 91% | 2.9µM* | -2 | -13 | 4%
O=c1oc2ccccc2cc1-c1nc2c(s1)CCc1ccccc1-2 | ? | 10% | ? | 21* | 63 | 12%
CC1=C(Cl)C2=NS(=O)(=O)CCN2C=C1Cl | 0% | 0% | 11% | 0 | -11 | .
O=C(CCCC(=O)NNC(=O)Nc1ccccc1)NNC(=O)Nc1ccccc1 | . | 5% | 5% | -2 | 4 | -1%
CCNc1nc(OCCNC(C)=O)nc(N(C)C)n1 | 5% | 1.5µM* | 66% | 4 | -12 | ?
COC(=O)c1ccc(CSc2nc3ccc(Cl)cc3[nH]2)o1 | ? | 26% | . | -2 | -6 | -4%
CCOc1ccc(S(=O)(=O)N2CCC(C(=O)N3CCN(Cc4ccccc4)CC3)CC2)cc1 | 1% | 1% | 9.3µM* | 5 | -10 | -5%
CC1(c2nnc(-c3cccc(Cl)c3)o2)CC(c2cccc([N+](=O)[O-])c2)=NO1 (stereo not drawn) | 45µM* | 40% | 15% | -2 | -2 | 2%
O=C(Cn1ncc(Cl)c(Cl)c1=O)NC1CCS(=O)(=O)C1 (stereo not drawn) | 6.3µM* | -6% | -14% | -1 | -5 | 6%
Cc1cnc(C(=O)OCC(=O)N2CCc3ccccc3C2)cn1 | -24% | 23% | 20% | 1 | -16 | 2%
COC(=O)c1c(C)nn(-c2ccc(F)c(Cl)c2)c1-c1cc(C)on1 | -1% | 13% | 10% | 2 | -5 | -6%
COc1ccccc1CC(NC(C)=O)C(=O)NC1CCN(C(=O)Nc2ccc(F)cc2)CC1 (stereo not drawn) | -8% | 0% | 5% | -11 | -10 | 1%
COc1ccccc1-c1nc2c(c(SCc3cccc(Cl)c3)n1)Cc1c(CO)cnc(C)c1O2 | -2% | . | . | . | . | .
COCCOC(=O)C1=C(C)NC(=O)N(C(C)=O)C1c1ccc(Cl)cc1 (stereo not drawn) | -1% | 2.3µM* | ? | -3 | 20 | -10%
CCOc1ccc(OCc2ccc(C(=O)NC(C)C)o2)cc1 | -12% | 12µM* | ? | 40* | 43* | -11%
CCc1ccc(S(=O)(=O)c2cn(C)c3cc(N4CCCCC4C)c(F)cc3c2=O)cc1 (stereo not drawn) | -9% | . | . | . | . | .
COc1ccccc1C(c1nnnn1Cc1ccco1)N1CCN(c2cccc(C)c2C)CC1 (stereo not drawn) | -13% | ? | 3.3µM* | 28* | 43* | ?
COc1ccc(NC(=O)CCc2c(C)nn(-c3ccc(N4CCCCC4)nn3)c2C)cc1Cl | -1% | . | . | . | . | .
COC(=O)c1cnc(NCc2ccc(F)cc2)c2ccccc12 | 0% | . | . | . | . | .
O=C(NCc1cccnc1)C1CC(=O)N(CCc2ccccc2)C1 (stereo not drawn) | 84% | -43% | . | 4 | -17 | 11%
Cc1ccc(NC(=O)CC2OC(=O)c3ccccc32)cc1S(=O)(=O)N1CCOCC1 (stereo not drawn) | -19% | ? | ? | . | . | .
